The text below walks through data of ChEMBL document CHEMBL4513216, “Probing the Open Global Health Chemical Diversity Library for Multistage-Active Starting Points for Next-Generation Antimalarials” (ACS Infect Dis, 2020).

Hit rate of the full screen: of about 69,000 compounds, about 8,600 (12%) showed an effect of 50% or more. This is one part of a sample in which strong results are shown more often than they occur.

The assay has as its system Plasmodium berghei. The assay can be described thus: Screen against P. berghei liver stage (PbLuc), transformed with Luciferase, at 10uM. Type of assay: functional, HepG2. The following applies: tested at 10 uM.
For `COCCN(C)C[C@@H]1CN(C(=O)c2ccc(SC)cc2)C[C@@H]1CO`, the INHIBITION is listed as 19.4%.
For `Cn1cc(CN2C[C@H]3CCN(C(=O)c4cscn4)C[C@H]3C2)cn1`, the INHIBITION is on record as 43.9%.
`CCc1noc(C(C)N2CCN(c3ncnc4sccc34)CC2)n1` (stereo not given): the INHIBITION stood at 61.7%.
Turning to `Cc1ccccc1CN1CCN(C(C)c2nc(C3CC3)no2)CC1` (stereo not given), the INHIBITION is on record as 5.7%.
For the compound `Cc1ccc(S(=O)(=O)NC[C@H]2OC[C@@H](NCc3cccnc3)[C@@H]2O)cc1`, the INHIBITION was 57%.
Regarding `Cc1cnn(CC2CCCN2Cc2nccn2CC(F)(F)F)c1` (stereo not given), the INHIBITION was -10.1%.
For `CN(C)C(=O)c1n[nH]c2c1CN(Cc1nccs1)CC2` the value was 88%; for `CN(C)C(=O)CN1CCC2(CCCN(Cc3cccs3)C2)C1=O` (stereo not given), 8.6%; for `COc1cccc2cc(CNCc3ccc(N4CCCC4)nc3)oc12`, 21.6%.
As for `O=C1CCSCC(C(=O)N2CCCCC2)N1` (stereo not given), the INHIBITION was -18.3%.
In the case of `CCN1CCNC(=O)C12CCN(C(=O)c1ccccn1)CC2`, the INHIBITION stood at -5.25%.
For the compound `CCc1nnc(CN(CC)C(=O)C2CCC(=O)N(C3CCCC3)C2)o1` (stereo not given), the INHIBITION is listed as 15.3%.
`CN(C)C(=O)N1CCC2(CC1)CN(Cc1ccccn1)C(=O)CO2`: the INHIBITION is given as 30.4%.
For the compound `O=C(c1cnc(O)c(Cl)c1)N1CCCC(c2nccs2)C1` (stereo not given), the INHIBITION is listed as 26.9%.
For `COC(=O)C1CCN(C(=O)c2nnc3ccc(C)cc3n2)CC1`, the INHIBITION amounted to 49.9%.
In the case of `Cc1nc2oc(C(=O)N3CCCC3)c(N)c2c2c1CCCC2`, the INHIBITION is reported as 16%.
On to `Cc1ccccc1COCCOCn1c(C)cc(=O)[nH]c1=O`, for which the INHIBITION came out at 51.3%.
Turning to `COC(=O)[C@H]1C[C@@H](O)CCN1S(=O)(=O)c1cc(Cl)ccc1OC`, the INHIBITION was -16.9%.
As for `O=C(O)[C@]12CCCN(Cc3ccsc3)C[C@H]1CN(c1ccccn1)C2`, the INHIBITION came to 1.48%.
As to `O=C(Nc1nc2c(s1)CN(S(=O)(=O)C1CC1)CC2)C1CC1`, the INHIBITION came out at 37.9%.
As for `O=C(c1ccc[nH]1)N1CCc2ncc(Cn3cccn3)n2CC1`, the INHIBITION turned out to be 25.6%.
In the case of `O=C(NC1CC1)[C@@H]1CCO[C@@H]2CCN(CCc3ccccc3)C[C@@H]21`, the INHIBITION amounted to 27.3%.
For `COCc1cc(CN(C)C(=O)CCC(=O)Nc2cc(C)ccc2F)n[nH]1`, the INHIBITION was found to be 34.4%.
For `CN(C)c1nc(NCCc2ccnn2C)ncc1F`, the INHIBITION was found to be 42.3%.
In the case of `OCCN1CCC(F)(F)C2(CCN(c3cccnc3)C2)C1` (stereo not given), the INHIBITION turned out to be 60.2%.
For `O=C(NCCCOCc1ccco1)c1cccnc1N1CCOCC1`, the INHIBITION is 18.2%.
For the compound `Cc1nc2sccn2c1C(=O)N1CCc2c(nc(N(C)C)[nH]c2=O)C1`, the INHIBITION was found to be 51.8%.
Consider `O=C(c1ccoc1)N1CC[C@@H](N2CCOCC2)[C@@H]1Cc1ccccc1`, for which the INHIBITION was determined as 35.7%.
For `Cc1ccccc1CCCN(Cc1ccccn1)S(C)(=O)=O` the value was 51%; for `Cc1cc(NCCNS(=O)(=O)c2cccc(Cl)c2)nc(C)n1`, 24.7%.
As for `Cc1cc(C)n(C2=NC(NCCCO)c3c(sc4c3CCCC4)N2)n1` (stereo not given), the INHIBITION was 79.7%.
For `CC(C)NC(=O)c1nnn(-c2ccc(F)cc2)c1C1CC1`, the INHIBITION amounted to -38.2%.
For the compound `CN(Cc1ccncc1)CC1CCCN(CCc2ccc(Cl)cc2)C1` (stereo not given), the INHIBITION stood at 65.9%.
For `Cc1cc(CN[C@H](C(N)=O)[C@@H](C)O)c(C)s1` the value was 38.7%; for `O=C(c1ccco1)N1CCOCC2(C1)CN(c1ccccn1)C(=O)CO2` (stereo not given), 22.4%.
Consider `c1cnc(N2CCO[C@@H]3CN(Cc4ccoc4)C[C@@H]3C2)nc1`, for which the INHIBITION is given as 33.5%.
Turning to `CCCN(CC(F)F)C(=O)CCc1c(C)nc2cc(O)nn2c1C`, the INHIBITION is recorded as 4.1%.
Take `O=C(C1CCC2(CCN(CC3CC3)CC2)O1)N1CCCC1` (stereo not given): the INHIBITION is recorded as 1.34%.
For `Cc1ccccc1-c1noc(CN2CCOC(Cn3cccn3)C2)n1` (stereo not given) the value was 23.95%; for `CCCOC1CCCN(c2nc(CC)nc3c2cnn3C)C1` (stereo not given), 7.77%; for `COc1cc(CNCCc2cnn(C)c2)cc(OC)c1OC`, 31.55%.
Turning to `O=c1[nH]c2cn(-c3cccc(F)c3)c(=O)n2[nH]1`, the INHIBITION came to 48%.
With `CCn1cc(CNC2CCN(c3cccc(C)c3C)CC2)cn1`, the INHIBITION came to -12.1%.
With `COc1cccc(-n2nnc(C(=O)N3CCOC(C)C3)c2C)c1` (stereo not given) the figure was 14.05%; with `Cc1cc(-c2ccccc2C(=O)O)nc(C2CCCN(C)C2)n1` (stereo not given), 30.8%; with `O=C1OCCN1CC(=O)N1C[C@@H]2CC[C@H]1CN(C(=O)c1cccnc1)C2`, 29.6%.
With `Cc1nccn1CCC1CCCCN1Cc1ccc2c(c1)OCCO2` (stereo not given) the figure was 51.3%; with `O=C(NCc1ccco1)[C@@H]1CCO[C@@H]2CCN(C3CCOCC3)C[C@H]21`, 11.3%; with `CCn1ncc2c1CN(C(=O)Cc1ccccn1)CC2COC` (stereo not given), 18.3%.
With `O=C(CC1CC1)N1CCC2(COCc3cnc(-c4cccnc4)nc32)C1` (stereo not given) the figure was 42.1%; with `CNC(=O)c1ccc(C2CN(C(=O)c3cnn(C)c3)CCO2)nc1` (stereo not given), 29.2%; with `CC(C)N1CCCC(C(=O)N2CCN(c3cccc(C(=O)O)c3)CC2)C1` (stereo not given), 21.2%.
As for `CCCc1nc(C)c(C(=O)NCCN2CCCCC2)s1`, the INHIBITION turned out to be -21.9%.
For `CC(=O)N[C@@H]1CN(Cc2ccco2)C[C@H]1c1ccc(C)o1` the value was 32.8%; for `CCc1nc(C2CCCN(C(=O)NC(C)C)C2)no1` (stereo not given), 13.6%; for `Cc1nc(N2CCC(C(O)c3nccn3C)CC2)c2nc(C)oc2n1` (stereo not given), 42.1%.
In the case of `CCS(=O)(=O)N1CCC(c2nc3ccc(-c4ccccc4)cn3n2)CC1`, the INHIBITION is 31.8%.
For `Cc1cc(CN(C)CC2CCCN(CCc3ccc(Cl)cc3)C2)[nH]n1` (stereo not given), the INHIBITION is listed as 86.6%.
Take `COc1ccc(CCNc2cc(-c3nc(C)no3)ccn2)cc1OC`: the INHIBITION is 10.8%.
For `Cc1cc(NC(=O)c2ccc(F)cc2F)n(C)n1`, the INHIBITION is 29.3%.
Consider `O=C(CN1C(=O)CCNC1=O)N1CCOC(c2ccc(Cl)c(Cl)c2)C1` (stereo not given), for which the INHIBITION is on record as -52.2%.
With `CC(C)N(CC(=O)O)Cc1cccc(Br)c1` the figure was 13.2%; with `COc1c(C2CCCN2c2ncnc3sccc23)c(C)nn1C` (stereo not given), 40%.
Consider `O=C(c1cc[nH]n1)N1CCCC1C1CCN(Cc2ccccc2)CC1` (stereo not given), for which the INHIBITION is 37.9%.
For `Cc1cccc(CN2Cc3ncn(C)c3C(COCC(=O)N(C)C)C2)n1` (stereo not given), the INHIBITION is reported as -10.3%.
Turning to `c1cc(CCN2CCN(c3ccc4nncn4n3)CC2)ccn1`, the INHIBITION came to -33.7%.
For the compound `CNC(=O)[C@@H](c1ccccc1F)N1CCC[C@H]1C(=O)NC1CCCC1`, the INHIBITION was -49.3%.
As to `Cc1ccc2c(c1)C1(CCNCC1)CC2NC1CC1` (stereo not given), the INHIBITION amounted to 67.5%.
On to `Cn1cccc1C(=O)N1C[C@@H]2CC[C@H]1CN(Cc1cscn1)C2`, for which the INHIBITION came out at -9.39%.
Regarding `c1cc2c(cc1-n1nc(C3CC3)nc1-c1csnn1)OCCO2`, the INHIBITION was found to be 27.2%.
Take `O=C(CC1CCCC1)N1C[C@H](Oc2cccnc2)[C@H]2OCCC[C@H]21`: the INHIBITION is recorded as -24.5%.
With `CC(C)NC(=O)N1CCC2(CC1)NC(=O)CC2c1ccncc1` (stereo not given) the figure was -3.51%; with `Cc1ccc(C(=O)N2CCC(Oc3cccc(C)c3C)CC2)c(=O)[nH]1`, 45.5%.
Consider `CC1CCN(c2ccc(=O)n(CC(=O)N(C)Cc3ccccc3)n2)CC1`, for which the INHIBITION amounted to -17.1%.
For `Cc1cnc(N2CCC(OCCN3CCCCC3)C2)nc1C` (stereo not given) the value was 54.5%; for `CCN(Cc1cn(C)nc1-c1ccc2c(c1)OCCO2)CC1CCCO1` (stereo not given), 28.5%; for `c1nc(C2CCCCO2)ncc1CN1CCOCC1` (stereo not given), 0.696%.
With `Cc1nc(Nc2cnccn2)cc(C2CN(C(C)C)C2)n1` the figure was -21.4%; with `CC(SCCS(C)(=O)=O)c1nc(Cc2ccc(F)cc2)no1` (stereo not given), 12.4%.
For `COc1c(C2CCCN2C(=O)c2nccnc2N)c(C)nn1C` (stereo not given) the value was 14.1%.
Consider `CC(C)n1ccnc1CN1CCOC(C)(C(=O)N2CCOCC2)C1` (stereo not given), for which the INHIBITION was 38.2%.
On to `CC(C)n1ccnc1C1CCCN(c2ccccn2)C1` (stereo not given), for which the INHIBITION is 24.6%.
Consider `NC(=O)CCSCc1ccc(Br)c(F)c1`, for which the INHIBITION came out at 52.8%.
For `Oc1nnc(-c2cccs2)c2sc(N3CCCC3)nc12` the value was 47.7%; for `CC(NC(=O)c1cc(-c2cccc(Cl)c2)no1)C(=O)N(C)C` (stereo not given), -21.6%.
With `CC(C)c1nnc2n1CCN(Cc1csc(CC(=O)N(C)C)n1)C2` the figure was 52%; with `CN(Cc1nccn1CC(F)(F)F)C(=O)c1cccc(N(C)C)c1`, -15.7%; with `CS(=O)(=O)Nc1ccn(Cc2ccc(F)cc2Cl)n1`, 31.7%.
`Cc1nc(CNCc2c(C(C)C)nn(C)c2N2CCOCC2)cs1`: the INHIBITION is 49.6%.
As to `C=C(C)CN1CCC(NC(=O)NCCc2ccc(N(C)C)cc2)CC1`, the INHIBITION is on record as 55.4%.
`N#Cc1ccc(N2CCC(OCCc3ccccc3)CC2)nc1`: the INHIBITION is 45.5%.
`N#Cc1cccc(CN(CC(=O)N2CCCC2)CC2CCCO2)c1` (stereo not given): the INHIBITION is on record as -4.91%.
Consider `CC(C)NC(=O)C1CN(Cc2ccsc2)Cc2ccnn2C1` (stereo not given), for which the INHIBITION is recorded as 37.9%.
For `CSC1=Nc2c(cnn2-c2cccc(Cl)c2)C2=NCCCN12` the value was 79.7%.
Consider `CCCNCc1cn(Cc2ccccc2)nc1-c1cccnc1`, for which the INHIBITION came out at 16.5%.
With `O=S(=O)(c1cccnc1)N1C[C@H]2CC[C@@H](C1)N(Cc1ccccn1)C2`, the INHIBITION is on record as 31.7%.
Consider `CC(C)(N)C(=O)N1CCCC(c2cncc(Oc3cccnc3)n2)C1` (stereo not given), for which the INHIBITION is recorded as 41.2%.
With `Oc1ccc(CCC2CCCCN2Cc2noc(C3CC3)n2)cc1` (stereo not given), the INHIBITION was 26.5%.
Turning to `COc1ccccc1CCN1CCCC(CN(C)Cc2cc(C)n[nH]2)C1` (stereo not given), the INHIBITION is 36.8%.
As for `CCc1ccc(S(=O)(=O)N2CCCC3(CCCN3S(C)(=O)=O)C2)cc1` (stereo not given), the INHIBITION worked out at -12.2%.
For the compound `Cc1ccc(CNCC2Cn3nnc(-c4cccc(F)c4)c3CO2)o1` (stereo not given), the INHIBITION amounted to 18.2%.
As to `CC(C)(C)n1ncc2c1CCCC2NCc1ccc2c(c1)OCCO2` (stereo not given), the INHIBITION is 93.1%.
With `COc1ccc(C(=O)N2C[C@@H](c3ccccc3)[C@@H]3NCCCC[C@@H]32)cc1` the figure was 15.9%.
For `COC(=O)C(NC(=O)C1CCC1)c1cc(F)ccc1F` (stereo not given) the value was -19.9%; for `CC(CO)(NCc1noc(Cc2ccccc2)n1)C1CCCCC1` (stereo not given), -1.7%.
With `CCC1CN(C)c2ccccc2CN1C(=O)Nc1ccccc1OC` (stereo not given) the figure was 63.5%; with `Nc1nc2c(s1)C(c1c(F)cccc1Cl)CC(=O)N2` (stereo not given), 30%; with `CC1(C)CC(N(Cc2ccccc2)Cc2ncc[nH]2)CC(C)(C)N1`, 10.26%.
On to `CNC(=O)CN1CCOCC2(CCCN(Cc3ccoc3)C2)C1` (stereo not given), for which the INHIBITION is on record as -2.35%.
`Cc1noc(C)c1CN1CCOC(CNc2cccnn2)C1` (stereo not given): the INHIBITION is listed as -7.35%.
